# Records with an inconclusive call do not appear. Where a call stands in place of a potency, no number is given. Activity calls are given as the source filed them. Unless noted, the call rests on the fitted dose curve; in most records, active means well fitted curve in the direction sought with a large enough effect; inconclusive means small, poorly fitted or top-dose-only effect, or another doubt; inactive means no such curve, though single readings can be large; an effect the other way counts as inactive or inconclusive. Where a SMILES comes first, the peptide text is derived from it. [ ]: non-standard residue; d: D form. ξ: configuration not given here. ξPhe(βξ-Me) = CC(c1ccccc1)C(N)C(=O)O; GABA = NCCCC(=O)O
# Tests used:
# [1] = target: Glutathione peroxidase 1 (Homo sapiens) (UniProt P07203); experiment: Primary qHTS Assay for Inhibitors of Recombinant Selenoprotein Glutathione Peroxidase 1 (GPX1) (AID 1845191); further: nearly all actives have a fitted effect of over 65% in size
# Sequence of Glutathione peroxidase 1 (Homo sapiens) (P07203 whole entry, looked up): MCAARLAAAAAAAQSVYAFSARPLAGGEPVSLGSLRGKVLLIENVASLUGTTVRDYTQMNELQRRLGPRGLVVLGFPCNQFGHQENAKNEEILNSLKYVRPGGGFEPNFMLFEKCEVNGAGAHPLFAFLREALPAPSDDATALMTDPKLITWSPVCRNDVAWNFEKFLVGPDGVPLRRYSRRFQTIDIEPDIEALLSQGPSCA
# How it was run: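 GR-coupled assay: compounds preincubated 30 min at room temperature with GPX1, then reaction started with CHP; final 10 nM GPX1, 1 mM GSH, 0.5 mM CHP, 0.5 mM NADPH, 100 nM GR, 0.01% BSA, pH 7.5 Tris buffer. NADPH fluorescence (340/450 nm) read at 0 and 15 min.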
# [2] = target: Phospholipid hydroperoxide glutathione peroxidase GPX4 (Homo sapiens) (UniProt P36969); experiment: Primary qHTS Assay for Inhibitors of Recombinant Selenoprotein Glutathione Peroxidase 4 (GPX4) (AID 1845192); further: nearly all actives have a fitted effect of over 65% in size; on activity change, negative = inhibition: series mostly up to about 50 µM
# Sequence of Phospholipid hydroperoxide glutathione peroxidase GPX4 (Homo sapiens) (P36969 whole entry, looked up): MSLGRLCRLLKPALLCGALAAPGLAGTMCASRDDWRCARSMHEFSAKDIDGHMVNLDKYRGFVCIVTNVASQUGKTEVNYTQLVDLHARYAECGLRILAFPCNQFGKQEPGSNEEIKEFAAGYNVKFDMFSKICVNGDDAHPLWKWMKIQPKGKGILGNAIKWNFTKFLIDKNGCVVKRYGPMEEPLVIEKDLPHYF
# How it was run: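 GR-coupled assay: recombinant GPX4 preincubated 30 min with compound at room temperature; final 200 nM GPX4, 1 mM GSH, 0.5 mM cumene hydroperoxide, 0.5 mM NADPH, 100 nM GR, 0.01% BSA, pH 7.5 Tris. NADPH fluorescence (340/450 nm) read at 0 and 15 min.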
# [3] = target: Luciferin 4-monooxygenase (Photinus pyralis) (UniProt P08659); experiment: Primary firefly luciferase (FLuc) qHTS assay for identification of artifact compounds. (AID 1845220); further: nearly all actives have a fitted effect of over 60% in size; on activity change, negative = inhibition: series mostly up to about 54 µM
# How it was run: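 Enzymatic FLuc inhibition assay: compounds pre-exposed to luciferin/ATP (10 uM each) for 15 min, then purified P. pyralis enzyme at 10 nM added. Read-out: luminescence at 5 min.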
# [4] = tested on: Nanoluciferase (engineered Oplophorus gracilirostris luciferase); experiment: Primary Nanoluciferase (NLuc) qHTS assay for identification of artifact compounds. (AID 1845222);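 further: NLuc secreted into diluted conditioned medium of S16 cells; series mostly up to about 54 µM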
# How it was run: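 S16 cell supernatant NLuc, 1:55; cpds qHTS; 15 min RT dark; Nano-Glo substrate 1:100, 5 min; luminescence; Hill fit of % inhibition.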
# [5] = Primary redox qHTS assay for identification of artifact compounds. (AID 1845223); further: potency means the concentration at half of the fitted maximal effect
# How it was run: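 Amplex Red (25 uM) and HRP (250 mU/mL) in HBSS, with compounds for 15 min, then 250 uM DTT for 30 min, room temperature, dark. Fluorescence 525/598 nm read; normalized to DMSO and 10 uM DA3003; Hill fit.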
# [6] = Primary fluorescence-based thiol-reactive (MSTI) qHTS assay for identification of artifact compounds. (AID 1845221); further: nearly all actives have a fitted effect of over 65% in size; further: potency means the concentration at half of the fitted maximal effect;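 on activity change, negative = thiol reactive: series mostly up to about 54 µM; thiol-reactive compounds lower the probe fluorescence signal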
# How it was run: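 One-hour, room-temperature, dark incubation of compound with 4 uM MSTI in PBS (pH 7.4, 2% DMSO) precedes a fluorescence read at 525 nm excitation, 598 nm emission; Hill-equation fitting yields concentration-response values.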
# [7] = qHTS drug screen for cell cycle checkpoint inhibitors in PARPi-resistant BRCA-mutant ovarian cancer cell lines. (AID 1963452; calls by dose curve); conditions: PEO1/OlaR viability, CellTiter-Glo luminescence, 96 h, stronger effect = lower value
# How it was run: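 PEO1, PEO4 and PEO1/OlaR ovarian cancer cells, 600 per well, exposed 96 h at 37C to a dilution series. Viability read by CellTiter-Glo luminescence, normalized to DMSO and empty wells; activity summarized as Z-AUC.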
# [8] = measured here: PEO1 parental Z-AUC
compound,measurement,setting,value
C=C1CCC2[C@@](C)(C=O)CCC[C@]2(C)[C@H]1CC/C(C)=C/CO (stereo partly drawn),Potency,[1],inactive
same,Potency,[2],inactive
same,Potency,[3],inactive
same,Potency,[4],inactive
CC(C)(O)C1CCC2(C)C3C(O)C4C(C13)C42CO (stereo not drawn),Potency,[1],inactive
same,Potency,[2],inactive
same,Potency,[3],inactive
same,Potency,[4],inactive
same,Potency,[5],inactive
CC1=C2C=C(CO)C(CO)CCC2(C)CCC1=O (stereo not drawn),Potency,[1],inactive
same,Potency,[2],inactive
same,Potency,[3],inactive
same,Potency,[4],inactive
NCCOCCOCCNC(=O)Cc1ccc(Nc2nc(NCc3ccc(F)cc3)nc(NCC3CCCCC3)n2)cc1,Potency,[1],inactive
same,Potency,[2],inactive
same,Potency,[3],inactive
same,Potency,[4],inactive
CC1=CC(=O)C2C(C)(C)CC(O)CC2(C)C1CO (stereo not drawn),Potency,[1],inactive
same,Potency,[2],inactive
same,Potency,[3],inactive
same,Potency,[4],inactive
COc1ccc2c(c1O)OC[C@H]1c3ccc(O)cc3O[C@@H]21,Potency,[1],inactive
same,Potency,[2],inactive
same,Potency,[3],inactive
same,Potency,[4],inactive
same,Potency,[5],inactive
CC1CCC2C(C(=O)O)=CC3C(O)C(C)(C)CC123 (stereo not drawn),Potency,[1],inactive
same,Potency,[2],inactive
same,Potency,[3],inactive
same,Potency,[4],inactive
COC(=O)C1=CO[C@@H](O[C@@H]2O[C@H](CO)[C@@H](O)[C@H](O)[C@H]2O)[C@@H]2[C@@H](C(=O)OC)[C@@H](O)C(O)[C@H]12 (stereo partly drawn),Potency,[1],inactive
same,Potency,[2],inactive
same,Potency,[3],inactive
same,Potency,[4],inactive
same,Potency,[5],inactive
CCOc1cc2ncc(C#N)c(Nc3ccc(OCc4ccccn4)c(Cl)c3)c2cc1NC(=O)/C=C/CN(C)C,Potency,[1],inactive
same,Potency,[2],inactive
same,Potency,[3],inactive
same,Potency,[6],inactive
same,Potency,[5],inactive
same,Z-AUC,[7],0.57 (inactive)
same,Z-AUC,[7]; [8],0.366
same,Z-AUC,[7]; measured here: PEO4 Z-AUC,-0.0482
COc1cc(/C=C/CO)ccc1O[C@@H]1O[C@H](CO)[C@@H](O)[C@H](O)[C@H]1O,Potency,[1],inactive
same,Potency,[2],inactive
same,Potency,[3],inactive
same,Potency,[4],inactive
same,Potency,[5],inactive
CC(C)=CCc1ccc(Oc2c(O)cc(C)cc2CO)c(C(=O)O)c1O,Potency,[1],inactive
same,Potency,[2],inactive
same,Potency,[3],inactive
same,Potency,[4],inactive
CC(C)CC1NC(=O)C(C(C)c2ccccc2)NC(=O)C(C(C)C)NC(=O)C(C)NC(=O)CCCNC(=O)C(Cc2c[nH]c3ccccc23)NC(=O)C(C)NC1=O (stereo not drawn) (cyclo([GABA]AV[ξPhe(βξ-Me)]LAW); configuration not given here),Potency,[1],inactive
same,Potency,[2],inactive
same,Potency,[3],inactive
same,Potency,[4],inactive
COc1ccccc1CC(C(=O)O)N(C)C(=O)c1ccccc1 (stereo not drawn),Potency,[1],inactive
same,Potency,[2],inactive
same,Potency,[3],inactive
same,Potency,[4],inactive
COc1cc2c(cc1O)C1(OC)Cc3ccc4c(c3C1N(C)CC2)OCO4 (stereo not drawn),Potency,[1],inactive
same,Potency,[2],inactive
same,Potency,[3],inactive
same,Potency,[4],inactive
same,Potency,[5],inactive
CCc1c(CC(N)=O)c2cc(OCCCP(=O)(O)O)ccc2n1Cc1ccccc1,Potency,[1],inactive
same,Potency,[2],inactive
same,Potency,[3],inactive
same,Potency,[4],inactive
CC12CCC3C(C)(C)C(O)CCC3(C)C1Cc1c(oc(C(=O)O)cc1=O)O2 (stereo not drawn),Potency,[1],inactive
same,Potency,[2],inactive
same,Potency,[3],inactive
same,Potency,[4],inactive
COc1ccc2c(c1)O[C@H](O[C@@H]1O[C@H](CO)[C@@H](O)[C@H](O)[C@H]1O)C(=O)N2,Potency,[1],inactive
same,Potency,[2],inactive
same,Potency,[3],inactive
same,Potency,[4],inactive
same,Potency,[5],inactive
Cc1nn(C)c2c1C(c1ccc(C(F)(F)F)cc1)C(C#N)=C(N)O2 (stereo not drawn),Potency,[1],inactive
same,Potency,[2],inactive
same,Potency,[3],inactive
same,Potency,[6],6.7 µM (active)
same,Potency,[5],4.23 µM (active)
same,Z-AUC,[7],0.183 (inactive)
same,Z-AUC,[7]; [8],1.31
same,Z-AUC,[7]; measured here: PEO4 Z-AUC,1.26
CC(=O)N(O)CCCCCN1C(=O)CCC1=O,Potency,[1],inactive
same,Potency,[2],inactive
same,Potency,[3],inactive
same,Potency,[4],inactive
same,Potency,[5],inactive
CC(=O)OC[C@]1(O)[C@H]2[C@H](OC(=O)CC(C)C)OC=C(CO[C@@H]3O[C@H](CO)[C@@H](O)[C@H](O)[C@H]3O)[C@H]2C[C@@H]1O,Potency,[1],inactive
same,Potency,[2],inactive
same,Potency,[3],inactive
same,Potency,[4],inactive
same,Potency,[5],inactive
CCOc1ccc(C(Nc2ccccn2)c2ccc3ccc(C)nc3c2O)cc1C (stereo not drawn),Potency,[1],inactive
same,Potency,[2],inactive
same,Potency,[3],inactive
same,Potency,[4],inactive
CCC(=O)NS(=O)(=O)c1ccc(-c2c(-c3ccccc3)noc2C)cc1,Potency,[1],inactive
same,Potency,[2],inactive
same,Potency,[3],inactive
same,Potency,[6],inactive
same,Potency,[5],inactive
same,Z-AUC,[7],-0.948 (inactive)
same,Z-AUC,[7]; [8],-1.08
same,Z-AUC,[7]; measured here: PEO4 Z-AUC,-1.33
C=CCc1ccc(O[C@@H]2O[C@H](CO[C@@H]3O[C@@H](C)[C@H](O)[C@@H](O)[C@H]3O)[C@@H](O)[C@H](O)[C@H]2O)cc1,Potency,[1],inactive
same,Potency,[2],inactive
same,Potency,[3],inactive
same,Potency,[4],inactive
same,Potency,[5],inactive
COc1cc(O[C@@H]2O[C@H](CO)[C@@H](O)[C@H](O)[C@H]2O)c(CCC(=O)OC[C@H]2O[C@@H](Oc3cc(OC)c(C4OC(=O)C(C)(O)C4O)cc3CCC(=O)O)[C@H](O)[C@@H](O)[C@@H]2O)cc1C1OC(=O)C(C)(O)C1O (stereo partly drawn),Potency,[1],inactive
same,Potency,[2],inactive
same,"activity change, negative = inhibition",[3],1.78% [at 11.6 µM] (inactive)
same,"activity change, negative = thiol reactive",[6],56% [at 11.5 µM] (inactive)
same,redox activity (% of DA3003),[5],-16.2% [at 11.5 µM] (inactive)

# — PubChem BioAssay (NCATS)
